Test results published in PubChem BioAssay.
Several values for one entry are separate records, joined by “and”; a condition that tells them apart may be missing. Identical values can stand only once. Inconclusive results are not listed. Activity calls are given as the source filed them.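 Rule for the calls, unless noted: active = normalized viability below 100% at a tested concentration; inactive = the rest.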

What was measured:
[1] = viability loss in pontine glioma line – cell-based, SU-DIPG-XXV, MIPE5.0, CellTiter-Glo, qHTS, dose response (AID 1347065; cut-off not given, nearly all actives have AC50 up to about 26 µM;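 note: cells exposed to compound for 48 hours before ATP readout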); conditions: CellTiter-Glo ATP luminescence
[2] = SU-DIPG-VI glioma cell viability, MIPE4.0 library, CellTiter-Glo luminescence, qHTS (AID 1347066; cut-off not given, nearly all actives have AC50 up to about 30 µM;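 note: cells exposed to compound for 48 hours before readout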); conditions: CellTiter-Glo ATP luminescence
[3] = SU-DIPG-XXV glioma cell viability, MIPE5.0 library, qHTS (AID 1347068; cut-off not given, nearly all actives have IC50 up to about 30 µM)
[4] = sensitizers of A549 cells to miR-34 induction, primary screen, imaging, A549 dox-inducible miR-34, nuclei and caspase counts (AID 1347080;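 active = compounds whose cell count with miR-34 switched on is under 0.7 times the count with it off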); conditions: A549 miR-34 inducible, Hoechst nuclei count, 48 h
[5] = modifiers of HSF1 nuclear foci, imaging, Selleck Cancer Library (AID 1347162; in the data active = plate-normalised HSF1 focus index below about 0.46); conditions: human cells, at 10 µM; SSMD: measured here: HSF1 foci SSMD mean; cell count: measured here: cell number; plate-normalised HSF1 focus index: stronger effect = lower value
[6] = survival rescue of mitochondrial mutant cells in low glucose, primary screen, MELAS cybrids, Rieske KO mouse fibroblasts, CellTiter-Glo (AID 1508586;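 active = mean z-score across replicates of 1.96 or higher in either the MELAS or the Rieske mutant cell line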;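 note: z relative to plate mean and SD of compound and empty wells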)
[7] = ovarian cancer cell viability with rucaparib, profiling panel, oncology-focused library, rucaparib conditional (AID 1508598); conditions: patient-derived ovarian cancer cells, CellTiter-Glo viability, 144 h, stronger effect = lower value
[8] = target: NAD(+) hydrolase SARM1 (Homo sapiens) (UniProt Q6SZW1); test: SARM1 TIR NADase inhibitors, cell lysate, NAD-Glo luminescence (AID 1508614;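 active = compound whose remaining NAD level is above about 45 nM, limit read from the data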;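 note: higher remaining NAD means stronger inhibition of SARM1 NADase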); conditions: SAM-TIR HEK293T lysate NADase, at 1 µM, stronger effect = higher value
Chain of NAD(+) hydrolase SARM1 (Homo sapiens) (Q6SZW1 whole entry, looked up): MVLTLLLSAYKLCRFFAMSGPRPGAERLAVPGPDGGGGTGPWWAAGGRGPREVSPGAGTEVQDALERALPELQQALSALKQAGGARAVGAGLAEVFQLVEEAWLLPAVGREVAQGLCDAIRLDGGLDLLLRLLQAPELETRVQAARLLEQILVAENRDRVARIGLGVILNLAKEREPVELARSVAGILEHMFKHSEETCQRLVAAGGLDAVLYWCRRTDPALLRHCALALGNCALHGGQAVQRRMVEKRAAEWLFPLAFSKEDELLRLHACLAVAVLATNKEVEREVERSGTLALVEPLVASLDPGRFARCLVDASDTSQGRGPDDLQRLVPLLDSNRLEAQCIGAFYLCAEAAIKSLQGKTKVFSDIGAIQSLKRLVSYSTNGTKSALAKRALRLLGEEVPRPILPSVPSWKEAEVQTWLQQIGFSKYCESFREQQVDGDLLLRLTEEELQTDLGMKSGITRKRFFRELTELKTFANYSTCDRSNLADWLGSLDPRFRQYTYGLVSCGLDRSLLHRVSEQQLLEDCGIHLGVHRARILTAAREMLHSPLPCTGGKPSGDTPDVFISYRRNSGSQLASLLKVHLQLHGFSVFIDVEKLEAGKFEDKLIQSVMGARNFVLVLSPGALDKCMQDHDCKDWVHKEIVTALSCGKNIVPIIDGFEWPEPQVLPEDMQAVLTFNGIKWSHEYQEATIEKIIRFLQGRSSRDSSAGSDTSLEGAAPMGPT

[9] = viability rescue of complex I mutant cybrids, primary screen, cell-based, galactose medium, ATP luminescence (AID 1645843;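 active = z-score of at least 1.8 in each of two replicates, scored against plate mean and spread of sample wells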;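 note: positive z means more ATP and so rescue of galactose-driven cybrid death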); conditions: complex I mutant cybrid cells, 72 h, stronger effect = higher value
[10] = LFS_MB_P medulloblastoma growth inhibition, cell-based, chromothripsis tumors, cisplatin or BGB combos (AID 1671449; in the data active = inhibition above about 80%;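 note: cells exposed for 96 hours; 0% = vehicle DMSO and 100% = killing by high DMSO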); conditions: LFS_MB_P medulloblastoma cells
[11] = HDN33 neuroblastoma growth inhibition, cell-based, chromothripsis tumors, cisplatin or BGB combos (AID 1671450; in the data active = inhibition above about 80%;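 note: cells exposed to compound for four days; 0% = vehicle DMSO and 100% = cell killing by high DMSO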); conditions: HDN33 neuroblastoma cells, stronger effect = higher value
[12] = ICB984 medulloblastoma cell growth inhibition, synergistic combos for chromothripsis tumors, cisplatin or BGB combos (AID 1671451; call rule not given here;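 note: cells exposed for 96 hours before readout; 0% = vehicle DMSO and 100% = killing by high DMSO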); conditions: ICB984 medulloblastoma cells, drug combinations, stronger effect = higher value
[13] = LFS_MB_1R medulloblastoma cell growth inhibition, synergistic combos for chromothripsis tumors, cisplatin or BGB combos (AID 1671452; in the data active = inhibition above about 80%;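 note: cells exposed for 96 hours before readout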); conditions: LFS_MB_1R medulloblastoma cells, stronger effect = higher value
[14] = HTB85 osteosarcoma cell growth inhibition, synergistic combos for chromothripsis tumors, BGB or cisplatin IC20 combos (AID 1671453; in the data active = inhibition above about 80%;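 note: cells exposed for 96 hours before readout; 0% = vehicle DMSO and 100% = high DMSO killing control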); conditions: HTB85 osteosarcoma cells, drug combinations, stronger effect = higher value
[15] = CRL2098 osteosarcoma cell growth inhibition, synergistic combos for chromothripsis tumors, BGB or cisplatin IC20 combos (AID 1671454; in the data active = inhibition above about 80%;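 note: cells exposed for 96 h before readout; 0% = vehicle DMSO and 100% = killing by high DMSO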); conditions: CRL2098 osteosarcoma cells, drug combinations, stronger effect = higher value
[16] = HD-MB03 medulloblastoma cell growth inhibition, synergistic combos for chromothripsis tumors, BGB or cisplatin IC20 combos (AID 1671455; in the data active = inhibition above about 83%;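 note: 0% = vehicle DMSO and 100% = high DMSO as cytotoxic control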); conditions: HD-MB03 medulloblastoma cells, stronger effect = higher value
[17] = measured here: combination with BGB IC40, at 0.05 µM

## O=NN(CCCl)C(=O)NC1CCCCC1
[1]
  outcome: inactive
[2]
  outcome: inactive
[3]
  outcome: inactive
[4]; stronger effect = lower value, cell number ratio, induced over uninduced
  fold change: 0.819 (inactive) and 0.861 (inactive)
[4]; measured here: relative caspase fold change +Dox/-Dox
  fold change: 1.64 and 1.87
[4]; measured here: total cells with miR-34 induction, stronger effect = lower value
  cell count: 7170 and 7550
[4]; measured here: total cells without miR-34 induction
  cell count: 8750 and 8760
[5]
  SSMD: 0.27
  cell count: 6620
  plate-normalised HSF1 focus index: 1.01 (inactive)
[6]; MELAS cybrid survival, CellTiter-Glo 48 h, stronger effect = higher value
  z-score: -0.38 (inactive) and -0.0882 (inactive)
[6]; Rieske KO mouse fibroblast survival, CellTiter-Glo 72 h
  z-score: 0.628 and -0.815
[7]; at 0.000305 µM, OCI-C5x cells, with rucaparib 10 µM, 100% = cells with rucaparib alone
  viability: 106% (inactive)
[7]; at 0.000305 µM, OCI-C5x cells, without rucaparib
  viability: 116% (inactive)
[7]; at 0.000305 µM, OCI-P5x cells, with rucaparib 20 µM, 100% = cells with rucaparib alone
  viability: 87.5% (active)
[7]; at 0.000305 µM, OCI-P5x cells, without rucaparib
  viability: 105% (inactive)
[7]; at 0.00122 µM, OCI-C5x cells, with rucaparib 10 µM, 100% = cells with rucaparib alone
  viability: 106% (inactive)
[7]; at 0.00122 µM, OCI-C5x cells, without rucaparib
  viability: 123% (inactive)
[7]; at 0.00122 µM, OCI-P5x cells, with rucaparib 20 µM, 100% = cells with rucaparib alone
  viability: 100% (active)
[7]; at 0.00122 µM, OCI-P5x cells, without rucaparib
  viability: 107% (inactive)
[7]; at 0.00488 µM, OCI-C5x cells, with rucaparib 10 µM, 100% = cells with rucaparib alone
  viability: 107% (inactive)
[7]; at 0.00488 µM, OCI-C5x cells, without rucaparib
  viability: 120% (inactive)
[7]; at 0.00488 µM, OCI-P5x cells, with rucaparib 20 µM, 100% = cells with rucaparib alone
  viability: 94.7% (active)
[7]; at 0.00488 µM, OCI-P5x cells, without rucaparib
  viability: 109% (inactive)
[7]; at 0.0195 µM, OCI-C5x cells, with rucaparib 10 µM, 100% = cells with rucaparib alone
  viability: 121% (inactive)
[7]; at 0.0195 µM, OCI-C5x cells, without rucaparib
  viability: 122% (inactive)
[7]; at 0.0195 µM, OCI-P5x cells, with rucaparib 20 µM, 100% = cells with rucaparib alone
  viability: 97.1% (active)
[7]; at 0.0195 µM, OCI-P5x cells, without rucaparib
  viability: 116% (inactive)
[7]; at 0.0781 µM, OCI-C5x cells, with rucaparib 10 µM, 100% = cells with rucaparib alone
  viability: 107% (inactive)
[7]; at 0.0781 µM, OCI-C5x cells, without rucaparib
  viability: 121% (inactive)
[7]; at 0.0781 µM, OCI-P5x cells, with rucaparib 20 µM, 100% = cells with rucaparib alone
  viability: 97.7% (active)
[7]; at 0.0781 µM, OCI-P5x cells, without rucaparib
  viability: 112% (inactive)
[7]; at 0.313 µM, OCI-C5x cells, with rucaparib 10 µM, 100% = cells with rucaparib alone
  viability: 113% (inactive)
[7]; at 0.313 µM, OCI-C5x cells, without rucaparib
  viability: 119% (inactive)
[7]; at 0.313 µM, OCI-P5x cells, with rucaparib 20 µM, 100% = cells with rucaparib alone
  viability: 103% (inactive)
[7]; at 0.313 µM, OCI-P5x cells, without rucaparib
  viability: 119% (inactive)
[7]; at 1.25 µM, OCI-C5x cells, with rucaparib 10 µM, 100% = cells with rucaparib alone
  viability: 115% (inactive)
[7]; at 1.25 µM, OCI-C5x cells, without rucaparib
  viability: 125% (inactive)
[7]; at 1.25 µM, OCI-P5x cells, with rucaparib 20 µM, 100% = cells with rucaparib alone
  viability: 90.9% (active)
[7]; at 1.25 µM, OCI-P5x cells, without rucaparib
  viability: 108% (inactive)
[7]; at 5 µM, OCI-C5x cells, with rucaparib 10 µM, 100% = cells with rucaparib alone
  viability: 118% (inactive)
[7]; at 5 µM, OCI-C5x cells, without rucaparib
  viability: 124% (inactive)
[7]; at 5 µM, OCI-P5x cells, with rucaparib 20 µM, 100% = cells with rucaparib alone
  viability: 97.4% (active)
[7]; at 5 µM, OCI-P5x cells, without rucaparib
  viability: 125% (inactive)
[8]
  remaining NAD: 10 nM (inactive)
[9]
  z-score: -0.495 (inactive)
[10]; at 0.5 µM, stronger effect = higher value
  inhibition: -24.1% (inactive) and -26.9% (inactive)
[10]; measured here: combination with BGB IC20, at 0.005 µM
  inhibition: -12.9% and -1.3%
[10]; measured here: combination with BGB IC40, at 0.005 µM
  inhibition: -38% and -34.1%
[10]; [17]
  inhibition: -45.8% and -16.7%
[10]; measured here: combination with cisplatin, at 0.5 µM, stronger effect = higher value
  inhibition: -40% and -38.1%
[10]; measured here: combination with cisplatin, at 5 µM, stronger effect = higher value
  inhibition: -6.56% and -25.7%
[11]; BGB combo, at 5 µM
  inhibition: -29.5% and -15.3%
[11]; at 0.5 µM
  inhibition: -27.8% (inactive) and -8.82% (inactive)
[11]; cisplatin combo, at 5 µM
  inhibition: -16% and 13.3%
[11]; measured here: with BGB IC20 combination, at 0.5 µM
  inhibition: -31.2% and -14.7%
[11]; measured here: with cisplatin IC20 combination, at 0.5 µM
  inhibition: -22.8% and -17.6%
[11]; single agent, at 5 µM
  inhibition: -25.6% and 2.38%
[12]; BGB IC20 combo, at 0.005 µM
  inhibition: -12.5% and 2.61%
[12]; BGB IC40 combo, at 0.005 µM
  inhibition: -25.1% and -35.2%
[12]; BGB IC40 combo, at 0.05 µM
  inhibition: -15.4% and -60.7%
[12]; at 0.5 µM
  inhibition: -38.4% (inactive) and -29.6% (inactive)
[12]; cisplatin combo, at 0.05 µM
  inhibition: -18.7% and -67%
[12]; cisplatin combo, at 0.5 µM
  inhibition: -33.8% and -42.1%
[12]; cisplatin combo, at 5 µM
  inhibition: -56.7% and -19.2%
[12]; measured here: 5 uM single agent, at 5 µM
  inhibition: -34.3% and -15.2%
[13]; at 0.5 µM
  inhibition: -15.1% (inactive) and -17.6% (inactive)
[13]; [17]
  inhibition: -47.7% and -29.7%
[13]; measured here: combination with cisplatin, at 0.5 µM
  inhibition: -17.2% and -26.3%
[13]; measured here: combination with cisplatin, at 5 µM
  inhibition: -19.8% and 0.28%
[14]; at 0.5 µM
  inhibition: -14.3% (inactive) and -7.5% (inactive)
[14]; measured here: with BGB IC20, at 0.5 µM
  inhibition: -27% and -24%
[14]; measured here: with BGB IC20, at 5 µM
  inhibition: -2.92% and -20.1%
[14]; measured here: with cisplatin IC20, at 0.5 µM
  inhibition: -13.8% and 2.41%
[14]; measured here: with cisplatin IC20, at 5 µM
  inhibition: -45.5% and 7.57%
[14]; single agent, at 5 µM
  inhibition: -16.4% and -4.13%
[15]; at 0.5 µM
  inhibition: -30.9% (inactive) and -17.1% (inactive)
[15]; measured here: combination with BGB at IC20, at 0.5 µM
  inhibition: -24.6% and 7.17%
[15]; measured here: combination with cisplatin at IC20, at 0.5 µM
  inhibition: -72.6% and -17.3%
[16]; at 0.5 µM
  inhibition: -11.2% (inactive) and -8.17% (inactive)
[16]; measured here: combo with BGB at IC20, at 0.5 µM
  inhibition: -11.5% and -2.92%
[16]; measured here: combo with cisplatin at IC20, at 0.5 µM
  inhibition: -6.91% and -12.4%
